According to PubChem BioAssay AID1159580 (chemical genetic matrix, 2015):
Several values for one entry are separate records, joined by “and”; a condition that tells them apart may be missing. Equal values may be shown once. Screen size: about 5,500 compounds; about 2,000 (36%) were called active. Roughly 18% stayed inconclusive and do not appear here. No stated cut-off is given here; in the data, active means normalized growth mostly below about 0.91 (no sharp cut-off); inconclusive means no clear call, values can overlap the other calls; inactive means mostly above about 0.92. The list shows a part of the results.

Assay: chemical genetic growth profiling, strain panel (AID 1159580);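 further: tested at 20 µM; growth read once vehicle control cultures reached saturation at 30 °C; 1 = growth at the plate median or of vehicle wells; lower values mean less growth of the strain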
Conditions: S. cerevisiae deletion strains, growth OD

Measured: normalized growth

CCCn1c(=O)c2[nH]c(C3CCCC3)nc2n(CCC)c1=O
inactive: locus YAL013W, strain DEP1, hits give low values 0.992 | locus YAL021C, strain ccr4, hits give low values 1.01 | locus YAL026C, strain drs2, hits give low values 0.984 | locus YAL030W, strain snc1, hits give low values 0.973 | locus YAL040C, strain CLN3, hits give low values 0.995 | locus YBL061C, strain skt5, hits give low values 0.989 | locus YBR009C, strain hhf1, hits give low values 0.969 | locus YBR021W, strain FUR4, hits give low values 1.01 | locus YBR023C, strain chs3, hits give low values 0.986 | locus YBR171W, strain sec66, hits give low values 0.976 | locus YBR229C, strain ROT2, hits give low values 0.992 | locus YBR231C, strain swc5, hits give low values 0.984 | locus YBR279W, strain paf1, hits give low values 1 | locus YCL011C, strain gbp2, hits give low values 0.986 | locus YCL016C, strain dcc1, hits give low values 0.98 | locus YCL029C, strain bik1, hits give low values 0.959 | locus YCL061C, strain MRC1 (second series), hits give low values 0.999 | locus YCL061C, strain MRC1, hits give low values 0.977 | locus YCL069W, strain vba3, hits give low values 0.98 | locus YCR088W, strain abp1, hits give low values 0.983 | locus YDL005C, strain med2, hits give low values 0.992 | locus YDL035C, strain GPR1, hits give low values 0.981 | locus YDL040C, strain nat1, hits give low values 0.984 | locus YDL074C, strain BRE1, hits give low values 0.973 | locus YDL101C, strain DUN1, hits give low values 0.992 | locus YDL134C, strain PPH21, hits give low values 0.993 | locus YDL185W, strain tfp1, hits give low values 0.926 | locus YDL192W, strain arf1, hits give low values 0.977 | locus YDR001C, strain nth1, hits give low values 0.986 | locus YDR069C, strain doa4, hits give low values 0.976 | locus YDR101C, strain arx1, hits give low values 0.976 | locus YDR137W, strain rgp1, hits give low values 0.954 | locus YDR150W, strain NUM1, hits give low values 0.968 | locus YDR159W, strain sac3, hits give low values 0.968 | locus YDR162C, strain NBP2, hits give low values 0.998 | locus YDR195W, strain ref2 0.947 | locus YDR297W, strain sur2, hits give low values 0.99 | locus YDR318W, strain mcm21, hits give low values 0.964 | locus YDR334W, strain swr1, hits give low values 0.988 | locus YDR335W, strain msn5, hits give low values 0.987 | locus YDR363W, strain ESC2, hits give low values 1.01 | locus YDR388W, hits give low values 0.96 | locus YDR392W, strain spt3, hits give low values 0.839 | locus YDR502C, strain sam2, hits give low values 0.98 | locus YEL003W, strain gim4, hits give low values 0.985 | locus YEL037C, strain rad23, hits give low values 0.991 | locus YEL061C, strain CIN8 (second series), hits give low values 0.987 | locus YEL061C, strain CIN8, hits give low values 0.994 | locus YER002W, strain NOP16, hits give low values 1.01 | locus YER015W, strain faa2, hits give low values 1 | locus YER016W, strain bim1, hits give low values 0.98 | locus YER110C, hits give low values 0.949 | locus YER111C, strain swi4, hits give low values 0.993 | locus YER155C, strain BEM2 (second series), hits give low values 0.921 | locus YER155C, strain BEM2, hits give low values 0.995 | locus YER167W, strain BCK2, hits give low values 0.971 | locus YFR010W, strain ubp6, hits give low values 0.992 | locus YGL078C, strain dbp3, hits give low values 0.967 | locus YGL086W, strain mad1, hits give low values 0.98 | locus YGL167C, strain pmr1, hits give low values 0.982 | locus YGL173C, strain kem1, hits give low values 0.983 | locus YGL227W, strain vid30, hits give low values 0.98 | locus YGL240W, strain doc1, hits give low values 0.989 | locus YGL248W, strain PDE1, hits give low values 0.995 | locus YGL253W, strain hxk2, hits give low values 0.992 | locus YGR078C, strain PAC10, hits give low values 0.985 and 0.986 | locus YGR135W, strain pre9, hits give low values 1 | locus YGR229C, strain SMI1, hits give low values 0.996 and 0.953 | locus YGR252W, strain gcn5, hits give low values 0.926 | locus YHR013C, strain ard1, hits give low values 0.928 | locus YHR027C, strain rpn1, hits give low values 0.988 | locus YHR030C, strain SLT2, hits give low values 0.984 | locus YHR079C, strain IRE1 (second series), hits give low values 0.975 | locus YHR094C, strain hxt1, hits give low values 0.963 | locus YHR129C, strain ARP1, hits give low values 0.985 | locus YHR142W, strain chs7, hits give low values 0.988 | locus YHR200W, strain rpn10, hits give low values 0.963 | locus YIL066C, strain RNR3, hits give low values 0.972 | locus YIL073C, strain SPO22, hits give low values 0.914 | locus YIL125W, strain kgd1, hits give low values 0.985 | locus YIR030C, strain dcg1, hits give low values 0.977 | locus YJL092W, strain hpr5, hits give low values 1 | locus YJL095W, strain BCK1 (second series), hits give low values 0.981 | locus YJL095W, strain BCK1, hits give low values 0.996 | locus YJL115W, strain asf1, hits give low values 0.994 | locus YJL129C, strain trk1, hits give low values 0.943 | locus YJL134W, strain LCB3, hits give low values 0.979 | locus YJL154C, strain vps35, hits give low values 0.979 | locus YJL164C, strain tpk1, hits give low values 0.988 | locus YJL166W, strain qcr8, hits give low values 0.988 | locus YJL168C, strain set2, hits give low values 0.971 | locus YJL187C, strain SWE1 (second series), hits give low values 0.982 | locus YJL187C, strain SWE1, hits give low values 0.995
